Source: PubChem BioAssay
Most compounds without a hit are left out; they make up all but 10% or so of the library.
3T3 cytotox = cytotoxic compounds in NIH 3T3 cells; Potency, µM (highest dose often 96.7 µM), actives largely listed as inhibitors; NIH 3T3 viability, CellTiter-Glo ATP luminescence, 48-72 h; hit rate 4.3% among 94,000; also: nearly all actives have a fitted effect of over 55% in size
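Viability of NIH 3T3 cells after 48 or 72 hr compound treatment at 37 °C was assessed by CellTiter-Glo, with luminescence imaged following a 10 min room-temperature step.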
hNpr1 antagonist = human Npr1 receptor antagonism | P16066 | HEK293 hNpr1 GloSensor cGMP, ANP-stimulated luminescence | Potency, µM (doses to about 46.3 µM), usual class: inhibitors | hit rate 1.6% among 76,000 | AID 1347048; calls by dose curve; also: nearly all actives have a fitted effect of over 60% in size
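Compound pre-incubated 30 min at room temperature on GloSensor-loaded HEK293 cells stably carrying hNpr1 and the pGS-40F cGMP biosensor. Stimulation uses hNppA at 0.1 nM final; luminescence is taken at baseline and 20 min post-agonist.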
GPT2 inhibitor = blocks human glutamate pyruvate transaminase 2; Q8TD30; Recombinant GPT2, coupled pyruvate oxidase/HRP Amplex Red fluorescence; Potency, µM (top dose mostly 57.7 µM), usual class: inhibitors; hit rate 0.25% among 100,000; also: nearly all actives have a fitted effect of over 60% in size
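Fluorescence of coupled pyruvate oxidase/HRP/Amplex Red system (50uM Amplex, 30 min, dark) reports pyruvate formed by GPT2. Enzyme reaction: 10ng/uL GPT2, 2mM L-alanine, 250uM a-KG, 30 min room temperature, pH 7.5; 50uM AOA control.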
Luciferase inh = Photinus pyralis luciferase inhibition; purified P. pyralis luciferase, luminescence, biochemical; Potency, µM (top dose mostly 115 µM), usual class: inhibitors; hit rate 2.5% among 76,000; also: nearly all actives have a fitted effect of over 65% in size
Target sequence (P08659 whole entry, looked up): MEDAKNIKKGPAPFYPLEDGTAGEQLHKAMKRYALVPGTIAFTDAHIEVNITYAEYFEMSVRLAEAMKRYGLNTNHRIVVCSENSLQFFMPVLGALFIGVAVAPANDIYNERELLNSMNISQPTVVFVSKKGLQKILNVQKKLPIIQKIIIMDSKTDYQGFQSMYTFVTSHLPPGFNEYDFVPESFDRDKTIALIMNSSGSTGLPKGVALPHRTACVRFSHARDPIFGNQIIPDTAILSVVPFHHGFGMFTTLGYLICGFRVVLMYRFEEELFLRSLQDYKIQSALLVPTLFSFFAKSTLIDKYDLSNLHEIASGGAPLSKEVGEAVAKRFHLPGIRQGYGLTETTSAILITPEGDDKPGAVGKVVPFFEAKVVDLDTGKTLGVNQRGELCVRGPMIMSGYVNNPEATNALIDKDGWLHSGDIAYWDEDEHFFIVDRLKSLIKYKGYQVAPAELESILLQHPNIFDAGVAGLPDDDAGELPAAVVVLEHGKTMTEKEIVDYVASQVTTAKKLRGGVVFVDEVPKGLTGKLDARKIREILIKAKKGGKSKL
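Cell-free enzyme assay, 10nM P. pyralis luciferase, luciferin and ATP each at 10uM. Inhibition profiled over a 6-point titration, read as luminescence.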
HEK cytotox = cytotoxic compounds in HEK 293 cells; HEK 293 viability, ATP luminescence (CellTiter-Glo), 48-72 h; Potency, µM (top dose mostly 115 µM), most hits filed as inhibitors; hit rate 6.6% among 94,000; AID 1345083; also: nearly all actives have a fitted effect of over 60% in size
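HEK 293 seeded at 250 cells/well receive compound via pintool. After 48 or 72 hr at 37 degree Celsius, 5% CO2 and 95% humidity, CellTiter-Glo is dispensed and luminescence read following 10 min at room temperature.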
A number is an active result; [ ] = remark or other dose. Unless noted, calls follow the shape of the dose curve; as a rule, active = well fitted curve in the direction sought with a large enough effect; inconclusive = small, poorly fitted or top-dose-only effect, or another doubt; inactive = no such curve, though single readings can be large; an effect the other way counts as inactive or inconclusive.

For O=[S+]([O-])(NC1CCCN(c2ccnc3ccnn23)C1)c1cccc(C(F)(F)F)c1 (centres undefined) the results were 3T3 cytotox inconclusive, GPT2 inhibitor inactive and HEK cytotox inconclusive.
`O=C(C1CCCN([S+](=O)([O-])c2cccs2)C1)N1CCC(c2nc3ccncc3[nH]2)C1` (centres undefined) gave 3T3 cytotox inactive, GPT2 inhibitor inactive and HEK cytotox inactive.
For O=C(CNC(=O)c1ccc(-c2cnc3ccccc3c2)cc1)NCC(F)(F)F the results were 3T3 cytotox inactive and HEK cytotox inactive.
For CCOC(=O)C1CCN(C(=O)c2cc(-c3ccncc3)cn2Cc2ccc(C)cc2)CC1 the results were 3T3 cytotox inconclusive, hNpr1 antagonist inactive, GPT2 inhibitor inactive, Luciferase inh inactive and HEK cytotox inconclusive.
`CC1=C[C@@H](CN2CCC[C@H]2CO)[C@H](C(C)C)C[C@H]1Cc1nnc(-c2ccc(N(C)C)cc2)o1` gave 3T3 cytotox 40µM, hNpr1 antagonist inactive, GPT2 inhibitor inactive, Luciferase inh inactive and HEK cytotox 45µM.
CN1CCOc2c(C(=O)NCc3cnn(C)c3)cc(-c3cccnc3)cc21 was read as 3T3 cytotox 35µM, hNpr1 antagonist inactive, GPT2 inhibitor inactive, Luciferase inh inactive and HEK cytotox inconclusive.
Screening Cn1ncc2c(C(=O)Nc3cccc(Cl)c3)cc(-c3cccc(F)c3)nc21 returned 3T3 cytotox inconclusive and HEK cytotox 35µM.
O=C(Nc1cc(-c2cccnc2)nn1-c1ccccc1)C1CC1 was read as 3T3 cytotox inactive, GPT2 inhibitor inactive and HEK cytotox inactive.
For CN(Cc1ccccc1)C(=O)Cc1ccc(N(Cc2cccc(F)c2)C(=O)c2ccco2)cc1 the results were 3T3 cytotox 35.5µM, hNpr1 antagonist inactive, GPT2 inhibitor inactive, Luciferase inh inactive and HEK cytotox inconclusive.
For Cc1ccc(NC(=O)N2Cc3[nH]cnc3C[C@H]2c2nc(-c3ccc(Cl)cc3)no2)cc1 the results were 3T3 cytotox inconclusive, hNpr1 antagonist inconclusive, GPT2 inhibitor inactive, Luciferase inh 39.8µM and HEK cytotox 70.8µM.
Screening CCc1ccc(N2CC(c3noc(C4(c5ccc(OC)cc5)CC4)n3)CC2=O)cc1 (centres undefined) returned 3T3 cytotox inconclusive, hNpr1 antagonist inconclusive, GPT2 inhibitor inactive, Luciferase inh inactive and HEK cytotox 45µM.
O=C(NC1CCN(Cc2cccc(-c3cccs3)c2)CC1)c1ccncc1 was read as 3T3 cytotox inconclusive, GPT2 inhibitor inactive and HEK cytotox inconclusive.
`O=C(C1CCCC1)N1CC2(CCCN(Cc3c[nH]c4ccccc34)C2)Cc2ccccc21` (centres undefined) gave 3T3 cytotox 25µM, GPT2 inhibitor inactive and HEK cytotox 22µM.
For CS(=O)(=O)N1CC2(CCN(C3CCCCC3)CC2)Cc2ccccc21 the results were 3T3 cytotox inactive, GPT2 inhibitor inactive and HEK cytotox inactive.
Screening CNC(=O)CCn1ncc2cc(OC3CCc4cccc(-c5ccc(F)cc5)c43)ccc21 (centres undefined) returned 3T3 cytotox inconclusive, hNpr1 antagonist inactive, GPT2 inhibitor inconclusive, Luciferase inh inactive and HEK cytotox 63µM.
For Cc1ccc2c(n1)N(C)[C@H](CO)CCN(Cc1cn(C)c3ccccc13)C2 the results were 3T3 cytotox inactive, hNpr1 antagonist inactive, GPT2 inhibitor inactive, Luciferase inh inactive and HEK cytotox inconclusive.
Screening COc1ccc(C(=O)N2CCCC3(C2)NC(=O)N(Cc2ccc(Cl)cc2)C3=O)cc1 (centres undefined) returned 3T3 cytotox inactive, hNpr1 antagonist inactive, GPT2 inhibitor inactive, Luciferase inh inactive and HEK cytotox 50µM.
Screening CCOc1cccn2c(=O)c(-c3cc(C)n(-c4ccc(Cl)cc4)n3)c(C)nc12 returned 3T3 cytotox inactive, hNpr1 antagonist inactive, GPT2 inhibitor inactive, Luciferase inh inactive and HEK cytotox inconclusive.
For O=C(c1ccc(F)c(F)c1)N1CCN(c2cc(-c3ccc(Cl)cc3)[nH]n2)CC1 the results were 3T3 cytotox 35µM, hNpr1 antagonist inconclusive, GPT2 inhibitor inactive, Luciferase inh inactive and HEK cytotox inconclusive.
Screening CN(C)C[C@@H]1CN(S(C)(=O)=O)C[C@H]1NC(=O)c1c(F)cccc1Cl returned 3T3 cytotox inactive, hNpr1 antagonist inactive, GPT2 inhibitor inactive, Luciferase inh 40µM and HEK cytotox inactive.
`Cc1cc(C(=O)N2CCC(Cc3ccc(C(N)=O)cc3)CC2)n(C)n1` gave 3T3 cytotox inactive, hNpr1 antagonist inactive, GPT2 inhibitor inconclusive, Luciferase inh inactive and HEK cytotox inconclusive.
COc1ccccc1Cn1c(=O)c(C(=O)NCC(F)F)nc2cccnc21 was read as 3T3 cytotox inactive, GPT2 inhibitor inactive and HEK cytotox inactive.
CCOCCN1C(=O)COC[C@@H]1[C@H](O)c1ccc(NC(=O)Cc2ccccc2)cc1 was read as 3T3 cytotox inactive, hNpr1 antagonist inactive, GPT2 inhibitor inactive, Luciferase inh inactive and HEK cytotox inactive.
For COc1ccc(C(=O)N[C@H]2C[C@@H](Cc3cc(-c4ccccc4)on3)C2(C)C)cc1 the results were 3T3 cytotox 50µM, hNpr1 antagonist inconclusive, GPT2 inhibitor inactive, Luciferase inh inconclusive and HEK cytotox 45µM.
`CC(C)N1C[C@H](O)C[C@H]1c1nc(-c2ccc3c(c2)OCO3)no1` gave 3T3 cytotox inactive, hNpr1 antagonist inactive, GPT2 inhibitor inactive, Luciferase inh 39.8µM and HEK cytotox inactive.
O=c1cc(N2CCOCC2)oc2c(NC3CCOCC3)nccc12 was read as 3T3 cytotox 32µM, hNpr1 antagonist inactive, GPT2 inhibitor inconclusive, Luciferase inh inactive and HEK cytotox inactive.
`Cc1cc2cc(-c3c(C)noc3C)nc(-c3cccc([S+](C)(=O)[O-])c3)c2o1` gave 3T3 cytotox 11µM, hNpr1 antagonist inactive, GPT2 inhibitor inactive, Luciferase inh inactive and HEK cytotox inconclusive.
COc1cccc(CNC(=O)CNC(=O)c2ccc(-c3cccc(C(F)(F)F)c3)cc2)c1 was read as 3T3 cytotox inactive, GPT2 inhibitor inactive and HEK cytotox inactive.
`CNC(=O)c1cc(C2CC2)nc2c1c(C1CCCN(C(=O)C3CC3)C1)nn2C` (centres undefined) gave 3T3 cytotox inactive and HEK cytotox inactive.
